From PubChem BioAssay
Only some compounds are listed: those with a hit (about 1.4% of all), similar ones and a draw of the others.
Chronic BCR inh = chronic active BCR signaling inhibition; ABC-DLBCL IkBa-CBG/CBR reporter, luminescence ratio, 4 h; Potency, µM (highest dose often 46.1 µM), without a hit: top-dose activity change, negative = inhibition, actives largely listed as inhibitors; 0.05% of 340,000 active; AID 493014; active = well fitted inhibition curve with a large enough effect in the signal ratio, with a control signal flat, not every such curve was filed as active; inconclusive = small, poorly fitted or top-dose-only effect, or effect the other way, or a change in a side signal; the % refers to the signal ratio;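 note: potency is the fitted concentration of half-maximal effect; plate controls were basal doxycycline-induced cells for no effect and cells given 10 µM MG132 for full effect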
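Concentration-response series (up to 46 uM) were applied to TMD8 dual-reporter cells for 4 h at 37C with doxycycline. Green/red ratio, after filter-overlap correction, defined %Activity; red signal alone was normalised to basal cells and zero luminescence.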
IL2 activator = IL-2 activation; IL-2 activation reporter assay, cell-based qHTS; stimulated with anti-CD3/CD4/CD28 beads; in transgenic mouse T cells; activation, % (series mostly up to about 46 µM); 0.065% of 360,000 active; AID 652025; in the data active = activation above about 50%; inconclusive = mostly about 30% to 49%; note: 0% is about no effect
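Readout is EGFP and DsRed signal by fluorescent plate cytometry after 18 h at 37 degrees C. Transgenic mouse T cells (750/well) received compound for 60 min before bead stimulation (anti-CD3, anti-CD4, anti-CD28); memory T cells served as non-tolerant control.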
Integrin act MD = activators of alpha7 integrin expression for muscular dystrophy. alpha7betagal myoblasts, beta-gal FDG fluorescence, 48 h. Potency, µM (top dose mostly 38.3 µM), without a hit: top-dose activation, usual class: activators. 0.064% of 350,000 active. AID 624291;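 note: potency is the fitted concentration of half-maximal effect; 100% = response of the positive control SU9516; nearly all actives have a fitted effect of over 60% in size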
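Alpha7betagal+/- myoblasts (passage 13) were plated 16-24 hr, then exposed to compounds (1:260 dilution of DMSO stock) for 48 hours at 37C. After MPER lysis, β-galactosidase reporter activity was read as FDG fluorescence (ex 480/em 540) after 30 minutes.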
BRCA1 expr act = increases BRCA1 expression; MCF7-BRCA1-FFLuc reporter, luminescence, 48 h; response scale: scaled: vehicle 0%, 10 µM genistein 100%; Potency, µM (highest dose often 46.1 µM), without a hit: at the highest dose activation, most hits filed as activators; 1.1% of 380,000 active; AID 624202; note: potency is the fitted concentration of half-maximal effect; nearly all actives have a fitted effect of over 80% in size
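Luminescence from a BRCA1-driven firefly luciferase in MCF7 cells was the read-out, taken 15 min after substrate addition following 48 h compound exposure at 37 °C. Data were normalized to a 10 microM genistein control and DMSO vehicle.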
Nrf2 ARE act = activators of Nrf2 (ARE) signaling; AREc32 ARE-luciferase reporter (MCF7-derived line), luminescence, 24 h; Potency, µM (doses to about 46.1 µM), for inactives: at the highest dose activation, most hits filed as activators; 0.31% of 410,000 active; AID 624171; note: potency is the fitted concentration of half-maximal effect; % of control where 0% means no effect; nearly all actives have a fitted effect of over 65% in size
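ARE activation measured as luciferase luminescence (Steady-Glo, 30 min RT) in AREc32_Fluc cells after 24 hr compound exposure at 37 deg C, 5% CO2; cells seeded overnight at 1000/well in OPTI-MEM, 5% FBS.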
N370S GC = inhibitors or activators of N370S glucocerebrosidase for Gaucher disease; N370S GC spleen homogenate, 4MU-glucoside fluorescence; Potency, µM (top dose mostly 59.4 µM), for the others: at the top dose activity change, negative = inhibition, actives largely listed as inhibitors; 0.092% of 330,000 active; AID 2101;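 note: potency is the fitted concentration of half-maximal effect; 0% = full enzyme activity and -100% = no enzyme basal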
Numbers without * were called inactive; ? = inconclusive; . = not tested or not shown; [ ] = remark or other dose. Unless noted, calls come from the whole dose curve; as a rule, active = well fitted curve in the direction sought with a large enough effect; inconclusive = small, poorly fitted or top-dose-only effect, or another doubt; inactive = no such curve, though single readings can be large; an effect the other way counts as inactive or inconclusive.

SMILES | Chronic BCR inh | IL2 activator | Integrin act MD | BRCA1 expr act | Nrf2 ARE act | N370S GC
CCc1ccccc1N1CC(c2nc3ccccc3n2CCOc2ccc(Cl)c(C)c2)CC1=O (centres undefined) | . | . | . | . | -5% | .
CN(C)c1ccc(C=Nc2ccc(/C=C3\C=Cc4ccccc43)cc2)cc1 | . | . | . | 6% | . | .
COC(=O)c1ccc(C(=O)Nc2ccc(C(C)C)cc2N)cc1 | ? | 2 | 8% | 11µM* | 0% | -6%
Cn1c(=O)c2c(nc(Sc3ncnn3CC(=O)NC3CCCCC3)n2C)n(C)c1=O | 9% | 0 | 11µM* | 3% | -1% | -13%
Cc1cnc(C(=O)OCC(=O)Nc2sc3c(c2C#N)CCC3)cn1 | -2% | -4 | 20% | -13% | 0% | -1%
COc1ccccc1CCNC(=O)c1ccc(Br)s1 | ? | 1 | 13% | 8.9µM* | 1% | -7%
O=C(Cc1ccccc1)Nc1nnc(-c2cccc([N+](=O)[O-])c2)s1 | ? | -3 | 11% | 17% | 2% | -20%
CCN1C(=O)[C@H]2[C@H]3CN=C(SCC(=O)c4ccccc4)N3[C@@](CC)(C(=O)OC)[C@H]2C1=O | 0% | 0 | 32% | 9% | 15% | .
O=C1NC(Cc2ccc(O)cc2)c2nc3cc(Cl)ccc3c(=O)n2-c2cc3ccccc3cc21 (centres undefined) | . | -3 | 10% | -78% | 0% | .
Cn1c(SCc2ccccc2)nnc1-c1c[nH]c2ccccc12 | ? | -1 | 5% | 11µM* | 8% | 0%
Cc1ccc(NC(=O)CSc2nnc(-c3ccco3)c(-c3ccco3)n2)cc1 | ? | 2 | -47% | -49% | ? | 13%
COc1ccc(NC(=O)c2cccc(N3C(=O)c4ccc(C(=O)Nc5ccc(OC)c(O)c5)cc4C3=O)c2)cc1O | 2% | 2 | 4.5µM* | -16% | 0% | 1%
COc1cc(/C=N/Nc2ccccn2)ccc1O | ? | 1 | -24% | 19% | 8.9µM* | -14%
O=C(Nc1ncc(Cc2ccccc2Cl)s1)C1CCCO1 (centres undefined) | 10% | -2 | -48% | 4.5µM* | 0% | 11%
Cn1cnc(S(=O)(=O)NCc2ccc(Br)cc2)c1 | 2% | 1 | 30% | 0% | -1% | 3%
COc1ccc(NCc2nnc3n2CCCCC3)c(OC)c1 | . | . | . | -9% | 0% | .
CNc1ccc(C=C2c3ccccc3-c3ccccc32)cc1 | . | . | . | -77% | . | .
CCOc1ccc(/C=C(\C#N)C(=O)Nc2cccnc2)cc1 | -5% | 0 | 2% | -9% | 0%[9.22 µM] | -2%
c1ccc(-c2noc(C34CC5CC(CC(C5)C3)C4)n2)nc1 | -2% | 2 | -14% | 3.5µM* | 0% | 26%
C#CCOCCOCCOCCNc1nc(N2CCOCC2)nc(N2CCN(C(=O)CCCCCCCCCCNC(=O)[C@H]([C@@H](C)CC)n3cc(CCCCN=C(N)N)nn3)CC2)n1 | ? | 1 | 1% | -5% | 0% | ?
O=[N+]([O-])c1ccc(-c2ccc(/C=N/O)o2)cc1 | 4% | -3 | -19% | 8.9µM* | 6% | -3%
O=C(CCl)Nc1ccc2c(c1)OCO2 | ? | 0 | -55% | 8% | 14µM* | ?
Clc1ccc(-n2ncc3c(NCc4ccccn4)ncnc32)cc1 | -4% | 2 | 3% | 10µM* | 2% | 0%
CCOc1cc(CNC(=O)C(NS(=O)(=O)c2cccs2)C(C)C)cc(OCC)c1OCC (centres undefined) | . | . | . | . | 0% | .
Fc1cccc2sc(N3CCCCC3)nc12 | -3% | 0 | 10% | 13µM* | 3% | -2%
SMILES | Chronic BCR inh | IL2 activator | Integrin act MD | BRCA1 expr act | Nrf2 ARE act | N370S GC
COc1ccccc1C(=O)NCC(=O)Nc1ccc2c(c1)OCO2 | -7% | 0 | 9% | 0% | 3% | -9%
CCNc1nc(N)c(C(=O)c2ccc(Cl)s2)s1 | ? | -1 | -12% | 5µM* | -1% | 11%
Cc1ccc(NC(=O)c2ccc(OC(=O)c3cc4ccccc4o3)cc2)cc1 | ? | 0 | 11% | 4µM* | 1% | -9%
Cc1oc2c(c1C(=O)Nc1ccc(OC(F)(F)F)cc1)C1=NCCN1C=N2 | . | . | . | . | 4% | .
O=C(NCCC1CCCCN1S(=O)(=O)c1ccccc1)C(=O)NCc1ccc(F)cc1 (centres undefined) | 15% | 3 | -1% | -22% | 0% | 2%
CNC(=S)Nc1cccc(C(=O)OC)c1 | 4% | 0 | 10% | 7.1µM* | 9% | -2%
Cc1cc(C)cc(-n2nnc(C(=O)NCc3ccco3)c2N)c1 | ? | -3 | -2% | 1% | 0% | 9%
COc1cc2c(cc1OC)C(NC(=O)C(F)(F)F)C/C2=N\O (centres undefined) | -8% | 1 | 11µM* | 6% | -1% | -1%
O=C(COC(=O)c1ccc2c(=O)n3c(nc2c1)CCC3)NC1CCS(=O)(=O)C1 (centres undefined) | -7% | 0 | 3% | 10% | 0% | 7%
CN(C)CCN(C(=O)C1CCCCC1)c1nc2cc3c(cc2s1)OCCO3 | . | -2 | 6% | 11µM* | 0% | .
Cc1cc2c3c([nH]c2cc1S(=O)(=O)N1CCC2(CC1)OCCO2)CC(C)(C)CC3=O | ? | 0 | 0% | -94% | 3% | 5%
CSc1ccccc1OCc1cc(C(=O)N2CCN(c3ccccc3)CC2C)no1 (centres undefined) | 0% | -4 | -24% | 13µM* | 2% | -10%
Nc1nonc1-n1nnc(C(=O)N/N=C/c2ccc(OCc3ccccc3)cc2)c1CN1CCCCC1 | 1% | 0 | 14% | 76% | 6% | 8%
CCCCNC(=O)CSc1nnc(Cc2ccc(Cl)c(Cl)c2)c(=O)[nH]1 | 2% | 0 | 1.4µM* | 0% | 0% | -4%
c1ccc(CSc2n[nH]c(-c3ccco3)n2)cc1 | ? | -3 | 11% | 11µM* | 3% | 3%
CC(=O)c1ccc(NC(=S)NCCc2ccc(S(N)(=O)=O)cc2)cc1 | 13% | -1 | -29% | 24% | 5% | -10%
CCCCN(C)C1=CC2=CC(=C(C#N)C#N)CCC2CC1 (centres undefined) | 18% | -5 | -258% | -8% | 3% | -17%
O=C(NCCCc1ccccc1)c1cnc2n(c1=O)CCS2 | -2% | 3 | -6%[7.66 µM] | 6.3µM* | 0% | 21%
O=C(CSc1ccccc1)Nc1ccc(N2CCOCC2)cc1 | ? | -1 | -52% | ? | 10% | 4%
